{"source": "PubChem BioAssay AID1626", "about": "(SRMLSC, 2009)", "note": "In all, about 220,000 compounds went through this assay and about 2,000 (0.91%) were called active. Not shown: some 2% with an inconclusive outcome. The list is a sample of the results. Results with a measured potency or affinity are listed apart. A number with no mark means an inactive call. Cut-off read from the data, not from the text of the source: inconclusive = inhibition above about 80% without an active follow-up result; inactive = below that; test concentration not stated here.", "data": [{"experiment": "M. tuberculosis H37Rv growth inhibitors, H37Rv strain (AID 1626);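 note: bacteria incubated seven days before Alamar blue readout; 0% = bacteria only wells and 100% = bacteria with antibiotic wells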", "conditions": "active compounds read high, concentration not given here", "units": {"inhibition": "%"}, "values": [{"compound": "COC(=O)CCCC1=CC2=C(c3ccccc3)C(=O)C(C)(OC(=O)C3CCCC3)C(=O)C2=CN1CCc1c[nH]c2ccccc12", "note": "(stereo not drawn)", "inhibition": 0.18}, {"compound": "COc1ccc(-n2c(C)cc(C(=O)Cn3nnc4ccccc4c3=O)c2C)cc1", "inhibition": -8.34}, {"compound": "Cc1ccc(CN(c2ccc(C(=O)N3CCc4ccccc4C3)cc2)S(C)(=O)=O)cc1", "inhibition": 6.8}, {"compound": "N#Cc1ccccc1Cn1cc(C(=O)c2cccs2)c2ccccc21", "inhibition": 7.78}, {"compound": "Nc1nc(Nc2cccc(F)c2)nc(NCCO)c1[N+](=O)[O-]", "inhibition": 7.19}, {"compound": "CC1CCC(C(C)C)C(OC(=O)COC(=O)c2cccn2C)C1", "note": "(stereo not drawn)", "inhibition": -6.06}, {"compound": "CC1CCC(C(C)C)C(OC(=O)Cn2nnc3c(cnn3-c3ccccc3)c2=O)C1", "note": "(stereo not drawn)", "inhibition": 1.77}, {"compound": "CC1CCC(C(C)C)C(OC(=O)COC(=O)c2ccccc2N)C1", "note": "(stereo not drawn)", "inhibition": 6.07}, {"compound": "CC1CCC(C(C)C)C(OC(=O)CSc2nccc(=O)[nH]2)C1", "note": "(stereo not drawn)", "inhibition": -8.76}, {"compound": "CC1CCC(C(C)C)C(OC(=O)COC(=O)c2ccc(N)cc2)C1", "note": "(stereo not drawn)", "inhibition": 68.7}, {"compound": "CC1CCC(C(C)C)C(OC(=O)COC(=O)c2ccc(=O)[nH]c2)C1", "note": "(stereo not drawn)", "inhibition": -0.66}, {"compound": "CCOc1ccc(CCNC(=O)Cn2cccc2C(=O)c2ccccc2C)cc1OCC", "inhibition": 4.18}, {"compound": "Cc1c(-c2n[nH]c(=S)n2-c2ccc(Br)cc2)nnn1-c1ccc(Cl)cc1", "inhibition": 4.27}, {"compound": "CCOC(CNc1c([N+](=O)[O-])c(=O)n(C)c(=O)n1C)OCC", "inhibition": 3.27}, {"compound": "Cc1ccccc1NC(=O)OCc1cccnc1Sc1ccc(Cl)cc1", "inhibition": 0.86}, {"compound": "Cn1c(SCC(=O)O)nc2ccccc2c1=O", "inhibition": 3.07}, {"compound": "Cc1ccc(Sc2ccc(/C=C3/C(=O)NN(c4ccccc4)C3=O)o2)cc1", "inhibition": 75.7}, {"compound": "CN1C(=O)C(=Cc2ccc(Sc3ccccc3)o2)C(=O)N(C)C1=O", "inhibition": 41}, {"compound": "CCCCc1nnc(NC(=O)CN2C(=O)c3ccccc3C2=O)s1", "inhibition": 0.96}, {"compound": "CCOC(=O)COc1ccc(S(=O)(=O)N2CCN(c3ccc(F)cc3)CC2)cc1", "inhibition": 8.22}, {"compound": "CN1CCN(C(=O)/C(=C\\c2cccc([N+](=O)[O-])c2)NC(=O)c2cccs2)CC1", "inhibition": -3.33}, {"compound": "COc1ccc(CN(C(=O)c2ccc3c(c2)OCCO3)C(C(=O)NC2CCCCC2)c2ccc3ncccc3c2)cc1", "note": "(stereo not drawn)", "inhibition": 67.9}, {"compound": "O=C(NC1CCCCC1)C(c1ccc2ncccc2c1)N(Cc1ccco1)C(=O)c1ccc2c(c1)OCCO2", "note": "(stereo not drawn)", "inhibition": 13.5}, {"compound": "O=C(NC1CCCCC1)C(c1ccc2ncccc2c1)N(Cc1ccccc1)C(=O)c1cccs1", "note": "(stereo not drawn)", "inhibition": 40.5}, {"compound": "O=C(NC1CCCCC1)C(c1ccc2ncccc2c1)N(Cc1ccc2c(c1)OCO2)C(=O)c1cccs1", "note": "(stereo not drawn)", "inhibition": 8.94}, {"compound": "Cn1c(SCC(=O)N/N=C/c2cccnc2)nnc1-c1ccccc1", "inhibition": -5.36}, {"compound": "Cc1ccc(C(=O)OCC(=O)NC(C)C)cc1S(=O)(=O)N1CCOCC1", "inhibition": -1.79}, {"compound": "CN(Cc1ccccc1)S(=O)(=O)c1ccc(NC(=S)NC(=O)C(C)(C)C)cc1", "inhibition": 9.18}, {"compound": "COc1cc(CN2CCCC(C(=O)c3ccc4c5c(cccc35)CC4)C2)cc(OC)c1O", "note": "(stereo not drawn)", "inhibition": -1.67}, {"compound": "CC(C)c1[nH]nc2c1C(c1ccco1)C(C#N)=C(N)O2", "note": "(stereo not drawn)", "inhibition": -5.64}, {"compound": "O=C1CC(C(=O)O)C2(CCCC2)O1", "note": "(stereo not drawn)", "inhibition": 9.23}, {"compound": "Cc1ccc(N(CC(=O)NC2CCCC2)C(=O)CCCC(=O)Nc2ccccn2)cc1C", "inhibition": 10}, {"compound": "COc1cnc(-c2ccccn2)nc1NC(C)C", "inhibition": 75.4}, {"compound": "O=C(O)c1cnc(-c2ccccc2)nc1Sc1ccccc1Cl", "inhibition": 1.01}, {"compound": "Clc1ccccc1Sc1ccc(-c2ccccn2)s1", "inhibition": -5.02}, {"compound": "COc1ccccc1Sc1nc(-c2ccccc2)ncc1OC", "inhibition": -2.36}, {"compound": "CC12CN3CC(C)(CN(C1)C3c1cccnc1)C2=O", "note": "(stereo not drawn)", "inhibition": -0.26}, {"compound": "O=C(NC(=S)NCCN1CCOCC1)c1ccccc1", "inhibition": -16.1}, {"compound": "CCOC(=O)C1CCCN(c2cc(NCCCO)c([N+](=O)[O-])c3nonc23)C1", "note": "(stereo not drawn)", "inhibition": 1.76}, {"compound": "CCOC(=O)C1CCCN(C(=O)c2ccc([N+](=O)[O-])c(C)c2)C1", "note": "(stereo not drawn)", "inhibition": -2.07}, {"compound": "Cc1n[nH]c(=O)n1-c1ccc(OCc2ccccc2)cc1", "inhibition": -0.14}, {"compound": "Cc1cc(-c2nnc(SCC(=O)c3ccc(F)cc3)o2)no1", "inhibition": 3.52}, {"compound": "c1ccc2c(N3CCOCC3)nc(-c3ccncc3)nc2c1", "inhibition": -3.11}, {"compound": "c1ccc2c(N3CCCCCC3)nc(-c3ccncc3)nc2c1", "inhibition": 37}, {"compound": "CN1CCN(c2nc(-c3ccccn3)nc3ccccc23)CC1", "inhibition": 10.9}, {"compound": "Fc1ccccc1-c1nc(N2CCCCC2)c2ccccc2n1", "inhibition": 7.2}, {"compound": "CCN1CCN(c2nc(-c3ccccn3)nc3ccccc23)CC1", "inhibition": -2.25}, {"compound": "c1cncc(-c2nc(N3CCOCC3)c3ccccc3n2)c1", "inhibition": -2.03}, {"compound": "CCn1cc(C(=O)N2CCN(c3ccc([N+](=O)[O-])cc3)CC2)c(=O)c2ccc(C)nc21", "inhibition": 6.57}, {"compound": "O=S(=O)(O)c1nc2ccccc2[nH]1", "inhibition": -0.16}, {"compound": "Cc1cc(=O)[nH]c(N/N=C/c2cc(C)n(-c3ccccc3)c2C)n1", "inhibition": -2.65}, {"compound": "S=C(Nc1ccc(Cl)cc1)NC1CC2CCCC(C1)N2C1CC1", "note": "(stereo not drawn)", "inhibition": -1.32}, {"compound": "Cc1ccc(-n2c(C(C)n3nc(C)c([N+](=O)[O-])c3C)n[nH]c2=S)cc1", "note": "(stereo not drawn)", "inhibition": 3.01}, {"compound": "Cc1ccc(C(=O)CSC2=NC(N)=C(C#N)C3(CCCCC3)C2C(N)=O)cc1", "note": "(stereo not drawn)", "inhibition": -12.2}, {"compound": "Fc1c(F)c(C(F)(F)F)c(F)c(F)c1N1CCN(c2ccc3nnc(C(F)(F)F)n3n2)CC1", "inhibition": 8.98}, {"compound": "FC(F)(F)c1nnc2ccc(N3CCCC3)nn12", "inhibition": -2.32}, {"compound": "COc1ccc(NC(=O)COc2ncnc3ccccc23)cc1S(=O)(=O)N1CCOCC1", "inhibition": -8.54}, {"compound": "CCCc1[nH]n(-c2nc3ccccc3s2)c(=O)c1C=NCCCOC", "inhibition": -3.55}]}]}
